The campaign covered roughly 130,000 compounds. About 2,500 (1.9%) were called active.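 Rule for the calls: active = signal ratio slope over the read window, or its plate-corrected B-score, at least 3 SD from the plate mean, either direction; inactive = the rest.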 What follows is part of a selection rich in actives, with near analogues and random picks from the rest.
Target: ATP-sensitive inward rectifier potassium channel 1 (Homo sapiens) (UniProt P48048)
Assay: Kir1.1 channel activity modulation, library screen – cell-based, thallium flux, MLSMR library, primary screen (AID 1918);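 note: B-score of the F/F0 ratio slope over 7 to 12 s after thallium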
Conditions: Tet-inducible ROMK, thallium flux fluorescence; at 10 µM; actives lie on both sides

Chain of ATP-sensitive inward rectifier potassium channel 1 (Homo sapiens) (P48048 whole entry, looked up): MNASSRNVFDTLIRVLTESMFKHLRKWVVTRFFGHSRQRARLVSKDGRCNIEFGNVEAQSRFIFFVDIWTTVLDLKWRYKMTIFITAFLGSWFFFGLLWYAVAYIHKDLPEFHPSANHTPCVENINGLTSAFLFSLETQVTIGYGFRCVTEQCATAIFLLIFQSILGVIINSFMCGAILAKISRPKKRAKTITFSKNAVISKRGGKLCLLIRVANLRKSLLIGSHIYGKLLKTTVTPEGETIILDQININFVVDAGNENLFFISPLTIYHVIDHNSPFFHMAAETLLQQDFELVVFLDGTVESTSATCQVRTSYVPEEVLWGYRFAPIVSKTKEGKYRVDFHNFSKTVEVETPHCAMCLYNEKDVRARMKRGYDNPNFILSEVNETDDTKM

SMILES	B-score
O=C(Nc1cccc(C(F)(F)F)c1)c1ccc(N2CCNCC2)c([N+](=O)[O-])c1	-4.07 (active)
COC(=O)C1=C(C)NC2=C(C(=O)c3ccccc32)C1c1ccc(-c2ccc(C(=O)O)cc2)o1 (configuration not stated)	3.35 (active)
O=C(NNC(=S)NCCCN1CCOCC1)c1ccncc1	-0.0357 (inactive)
O=C(CN1C(=O)NC2(CCCC2)C1=O)NCC1CCCO1 (configuration not stated)	0.00667 (inactive)
CCc1cccc2c(=O)c(C(=O)NCCCOC)c[nH]c12	0.0144 (inactive)
[O-][n+]1c2c(nn1-c1ccc(Cl)c(Cl)c1)-c1nonc1CC2	-0.675 (inactive)
CCOC(=O)Cc1csc(NC(=O)Nc2ccccc2)n1	0.0709 (inactive)
Cc1ccc(CNC(=O)C2CC(=O)N(C3CCCCCCC3)C2)cc1 (configuration not stated)	-2.38 (active)
CCC1CCCCN1S(=O)(=O)Cc1ccccc1Cl (configuration not stated)	-1.11 (inactive)
Cc1cc(NS(=O)(=O)c2ccc(NC(=O)c3cccc(OC(F)F)c3)cc2)nc(C)n1	0.878 (inactive)
C=C(C)C1CC=C(C)/C(=N/NC(=O)CCCNc2cccc(C)c2)C1 (configuration not stated)	1.1 (inactive)
CCc1ccc(C(=O)OCC(=O)Nc2cccc(S(=O)(=O)NC3=NCCCCC3)c2)cc1	-1.41 (inactive)
CC(C(=O)NC1CCCC1)N(c1ccc(Oc2ccccc2)cc1)S(C)(=O)=O (configuration not stated)	-3.71 (active)
CN(C)c1ccc(C=C2C(=O)OC3(CCCC3)OC2=O)cc1	-4.03 (active)
CCn1c(/C=C/Nc2ccccc2)[n+](CC)c2ccc(C(=O)OCC(F)(F)F)cc21	-3.51 (active)
O=C(CSc1nc2ccccc2o1)N/N=C/c1ccccc1C(=O)O	0.754 (inactive)
COC(=O)c1ccc(NCC(=O)N2CCCCCC2)cc1	-0.512 (inactive)
Cc1sc2c(c1C)c(=O)n(-c1ccccc1)c(=O)n2CC(=O)NCC1CCCO1 (configuration not stated)	0.885 (inactive)
CCOC(=O)c1sc(=S)n(-c2cccc(OC)c2)c1N	-0.158 (inactive)
O=C(Cc1ccc([N+](=O)[O-])cc1)N/N=C/c1ccco1	-1.24 (inactive)
CCC(=O)Nc1sc(C(=O)Nc2ccccc2)c(C)c1C(=O)OC	-1.11 (inactive)

SMILES	B-score
S=c1[nH]nc(-c2cccnc2)n1/N=C/C(Cl)=C\c1ccccc1	-3.13 (active)
CN(C)/C=C(/C(=O)c1ccccc1Cl)S(C)(=O)=O	0.383 (inactive)
Cc1ccc2nc3n(c(=O)c2c1)CCC3	0.127 (inactive)
CCC(C(=O)Nc1ccc(C(C)C)cc1)c1ccccc1 (configuration not stated)	-0.192 (inactive)
Cc1ccc(S(=O)(=O)N2CCC(N3CCCCCC3)CC2)cc1	0.651 (inactive)
COc1ccc(NC(=O)COc2ccc(C(=O)OCC(=O)N(C)C3CCS(=O)(=O)C3)cc2OC)cc1 (configuration not stated)	0.348 (inactive)
O=c1c2cc3c(=O)n(CC4CCCO4)c(=O)c3cc2c(=O)n1CC1CCCO1 (configuration not stated)	1.28 (inactive)
Cc1ccc(C(=O)OC2CCCN(C)C2)cc1 (configuration not stated)	0.17 (inactive)
CCOc1ncccc1C(=O)OCC(=O)NC1CC1	0.144 (inactive)
Cc1cc(C)cc(NC(=O)COC(=O)c2cc(C)oc2C)c1	0.675 (inactive)
O=c1cnnc(Nc2ccccc2F)[nH]1	0.476 (inactive)
O=C(Nc1cccc([N+](=O)[O-])c1)Nc1ccc(Cl)cn1	0.868 (inactive)
O=C(O)c1ccccc1C(=O)Nc1ccccc1[N+](=O)[O-]	-0.117 (inactive)
OCC1(Cc2ccccc2)CCN(Cc2cc3ccccc3o2)CC1	-2.42 (inactive)
COc1ccc(CN(C(=O)c2cccs2)c2nccs2)cc1OC	4.52 (active)
COc1ccc(-c2[nH]ncc2CN(C)Cc2c(C)n[nH]c2C)c(OC)c1	1.28 (active)
CN(C)S(=O)(=O)c1cccc(NC(=O)COC(=O)/C=C/c2cccs2)c1	0.12 (inactive)
CCOc1ccc2cc(C#N)c(SCC(=O)OC)nc2c1	-0.501 (inactive)
c1ccc(-n2nnnc2-c2cccnc2)cc1	0.982 (inactive)
CCC1(C)Cc2c(sc3nc(SC)nc(N)c23)CO1 (configuration not stated)	-1.15 (inactive)
CCc1nnc(NC(=O)CSc2nc(SC)ns2)s1	-0.0846 (inactive)

SMILES	B-score
O=C(N/N=C/c1ccccn1)c1ccc(S(=O)(=O)N2CCCCCC2)cc1	1.67 (inactive)
Cc1cccc(-n2c(C)cc(/C=N\NC(=O)c3cccs3)c2C)c1	0.454 (inactive)
CCCCCCCCCCOC(=O)C[N+](C)(C)CC1CCCCC1O (configuration not stated)	-1.79 (active)
O=C(Nc1ccc(N2CCOCC2)cc1)c1ccc(-c2ccccc2[N+](=O)[O-])o1	3.49 (active)
Cc1noc(C)c1C(=O)OCC(=O)/C=C1\N(C)c2ccccc2C1(C)C	-0.053 (inactive)
N#Cc1c(-c2ccc(Cl)cc2)c2c([nH]c1=S)CCCC2	-0.344 (inactive)
COc1ccc(C(C)=O)cc1CSc1nc2nc(C)cc(C)n2n1	1.28 (inactive)
Cn1cnc(S(=O)(=O)Nc2ccc3c(c2)OCCO3)c1	1.18 (inactive)
Cc1cc(=O)oc2c1c(C)nn2-c1ccc(Cl)cc1	0.108 (inactive)
CC(=O)NC(Cc1ccc(F)c(F)c1)C(=O)NC1CCN(C(=O)c2ccc(C)cc2)CC1 (configuration not stated)	-0.484 (inactive)
CCCCOCCCNC(=O)c1ccccc1OCC	-0.181 (inactive)
Cc1ccc(N2C(=O)CC(Nc3cccc4ccccc34)C2=O)cc1 (configuration not stated)	-0.14 (inactive)
COc1cccc(NCCC(=O)c2cccc([N+](=O)[O-])c2)c1	1.54 (inactive)
COc1ccccc1-n1c(=S)[nH]c2c(sc(=S)n2-c2ccc(C)cc2C)c1=O	2.35 (active)
Cc1ccc(NC(=O)c2cccnc2C(=O)Nc2ccc(C)cc2)cc1	0.166 (inactive)
NS(=O)(=O)c1cccc(NC(=O)COC(=O)/C=C/c2ccco2)c1	1.2 (inactive)
O=C(N/N=C/c1ccc([N+](=O)[O-])cc1)c1c[nH]c2ccccc12	-0.0103 (inactive)
COc1cccc2c(N/N=C/c3ccco3)cc(C)nc12	-0.776 (inactive)
COc1cccc(CN(C)CC(=O)NCc2ccccc2Cl)c1OC	-0.0981 (inactive)
CCN(CC)N=Nc1cccc(NC(C)=O)c1	0.863 (inactive)

From PubChem BioAssay AID1918 (Vanderbilt High Throughput Screening Facility, 2009)
